# Screening results from PubChem.
# A selection: hits, their analogues and other compounds. The true share with any hit is near 12%.
# Sm TGR inh: S. mansoni TGR enzyme inhibition | purified TGR, DTNB reduction, TNB absorbance 405 nm | Potency, µM (titrated, usually from 114 µM), for the others: at the top dose activity change, negative = inhibition, most hits filed as inhibitors | hit rate 3% among 360,000 | AID 485364; further: on the % scale 0 is the no-effect control and ±100 the full control effect; nearly all actives have a fitted effect of over 60% in size
#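 First, TGR (20 nM dispensed) and NADPH were mixed with compound. Second, a 15 min room-temperature incubation followed. Third, further NADPH and then DTNB were added to start the reaction. Finally, TNB absorbance was monitored kinetically.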
# Pf growth 48h: P. falciparum growth inhibition at 48 hours (one generation); Potency, µM (doses to about 28.7 µM), for the others: at the highest dose activity change, negative = inhibition, usual class: inhibitors; P. falciparum luciferase growth in erythrocytes, 48 h; AID 504832; hit rate 5.9% among 310,000; further: on the % scale 0 is the no-effect control and ±100 the full control effect
#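 First compound was added to culture medium, then infected red cells at 0.1% parasitemia and 2% hematocrit (final). After incubation at 37 C under 5% CO2, luciferase detection reagent was dispensed and light output recorded.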
# SARS PLP yeast: SARS-CoV PLP inhibition in yeast. S. cerevisiae expressing SARS-CoV PLpro, growth rescue. Potency, µM (titrated, usually from 32.9 µM), without a hit: top-dose activity, positive = growth rescue, most hits filed as activators. hit rate 0.19% among 330,000. AID 485353; calls by dose curve; further: 0% is about no effect; nearly all actives have a fitted effect of over 55% in size
# Pf growth 96h: P. falciparum growth inhibition at 96 hour, primary screen for plastid delayed-death inhibitors | P. falciparum luciferase reporter growth, 96 h | Potency, µM (titrated, usually from 28.7 µM), inactives show top-dose activity change, negative = inhibition, hits mostly inhibitors | hit rate 6.9% among 320,000 | AID 504834; further: on the % scale 0 is the no-effect control and ±100 the full control effect
#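 Parasite growth measured via integrated firefly luciferase reporter in P. falciparum. Infected erythrocytes at 2% hematocrit, 0.05% parasitemia final were treated 96 hours at 37 C under 5% CO2, and luminescence was read.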
# Numbers without * were called inactive; ? = inconclusive; nt = no result shown; [ ] = remark or other dose. Unless noted, the call rests on the fitted dose curve; in most records, active means well fitted curve in the direction sought with a large enough effect; inconclusive means small, poorly fitted or top-dose-only effect, or another doubt; inactive means no such curve, though single readings can be large; an effect the other way counts as inactive or inconclusive. Potency means the concentration at half of the fitted maximal effect.
SMILES,Sm TGR inh,Pf growth 48h,SARS PLP yeast,Pf growth 96h
CCc1ccc(-c2cc(C)no2)cc1S(=O)(=O)N1CCOc2ccccc21,-1%,8.3µM*,0%,?
O=C(Nc1ccc(C(=O)N2CCC(O)(c3ccc(Cl)c(C(F)(F)F)c3)CC2)cc1)c1ccc(Br)o1,?,?,8%,13µM*
CN(C)c1ccc(N=Nc2ccc(C(=O)O)cc2)cc1,40µM*,4%,1%,-10%
CC(=O)N1c2ccc(S(=O)(=O)NCC3CCC(C(=O)N(C)Cc4ccccc4)CC3)cc2CC1C (stereo not drawn),-2%,13µM*,1%,?
COC(=O)c1cn(NC(=O)C2CCC(C(C)(C)C)CC2)c(=O)c2ccccc12 (stereo not drawn),1%,16%,-1%,4.1µM*
CN(c1ccccc1)S(=O)(=O)c1ccc(NC(=S)NC(=O)c2ccccc2)cc1,?,-4%,0%,nt
O=c1cc(CN2CCN(c3ccccc3)CC2)c2cc(O)c(-c3ccccc3)cc2o1,?,2.6µM*,-4%,3.3µM*
COc1ccc(C2=NOC(Cn3nc(C(=O)NCc4ccc(C)cc4)cc3-c3ccccc3)C2)cc1 (stereo not drawn),3%,10µM*,-1%,10µM*
O=c1c2ccccc2nc(/C=C/c2cc(Br)ccc2O)n1CCCO,-12%,1.3µM*,-1%,?
CCCCCCN(C(=O)CCCCCN1C(=O)NC(c2ccc(-c3ccccc3)cc2)C(C(=O)OCc2ccccc2)=C1C)C(C(=O)NCCCC)c1ccc(OCC(=O)OC)c(C(=O)OC)c1 (stereo not drawn),6%,2.3µM*,2%,2.6µM*
Cc1c(C(=O)N2CC(C)OC(C)C2)[nH]c2ccc(Br)cc12 (stereo not drawn),3%,?,-3%,13µM*
Cc1ccc(C)c(Cn2c(=O)n(CCCC(=O)NCCc3ccc(Cl)cc3)c(=O)c3ccccc32)c1,13%,nt,nt,nt
CN(C)S(=O)(=O)N1CCC(n2nccc2NC(=O)CCCc2ccccc2)CC1,-3%,?,0%,5.2µM*
N#C/C(=C/Nc1ccccc1F)S(=O)(=O)c1ccc(Cl)cc1,21%,0%[0.00184 µM],8%,-8%
OCCc1ccc(-c2ccc(Cl)cc2)o1,45µM*,68%,-5%,nt
O=C(c1cc2ccccc2o1)N1CCN(c2ccccc2Cl)CC1,11%,nt,-35%,7.4µM*
Cc1ccc(C)c(C(=O)OCC(=O)N(C)c2ccccc2)c1,-2%,-24%,-3%,-8%
COc1cc(-c2nc(-c3ccccc3)c(-c3cccs3)[nH]2)cc(OC)c1OC,-17%,?,-5%,nt
CC1CC1C(=O)Nc1ccc(-c2ccccc2)cc1 (stereo not drawn),4%,-12%,-30%,13µM*
COC(=O)C1=CO[C@@H](O[C@@H]2O[C@H](CO)[C@@H](O)[C@H](O)[C@H]2O)C2C1C=C[C@@]2(O)CO (stereo partly drawn),nt,nt,-12%,nt
COC(=O)c1cc(OC)c(OC)cc1NC(=O)c1ccc2c(c1)CCN2S(=O)(=O)c1ccccc1,-1%,nt,nt,nt
CC(=O)Oc1ccc(N2C(=O)C3C4C=CC(CO)(O4)C3C2=O)cc1 (stereo not drawn),0.89µM*,nt,-31%,17%
c1ccc2c(c1)ncc1cccn12,10%[11.4 µM],nt,1%,21%
CC(C)c1nn2c(=O)cc(COC(=O)CNC(=O)c3ccccc3Cl)nc2s1,-3%,nt,nt,nt
Cc1oc(-c2ccccc2Cl)nc1CS(=O)(=O)CC(=O)NCc1ccc(F)cc1,45µM*,nt,nt,nt
SMILES,Sm TGR inh,Pf growth 48h,SARS PLP yeast,Pf growth 96h
O=C(Nc1ccc(N2CCN(C(=O)c3ccco3)CC2)c(Cl)c1)c1cc2ccccc2o1,-3%,2.9µM*,-13%,-2%
O=C1C(=O)c2ccccc2C([O-])=C1[n+]1ccccc1,9%,3.7µM*,0%,7.4µM*
Cc1cccc(OCc2nnc(SCC(=O)c3cccs3)n2C)c1C,-12%,-23%,8%,8.3µM*
COC(=O)/C=C/c1c(C)nc(NCc2ccccc2)nc1Cl,0%,-11%,1%,-15%
CCOC(=O)c1sc(NC(=O)CN2CCN(c3ccccc3)CC2)nc1C,-19%,2%,11%,?
COc1cc(CC(=O)O)c([N+](=O)[O-])cc1OC,-24%,2%,0%,26%
COc1ccc(-c2cn[nH]c2-c2ccc(OCc3ccccc3)cc2O)cc1,10%,?,-9%,?
CC1SC(c2ccccc2Cl)NC1=O (stereo not drawn),0%,nt,-6%,12µM*
Cc1nnc(N2CCC(C(=O)NCCc3ccccc3Cl)CC2)c2nn(-c3ccccc3)c(C)c12,0%,nt,nt,nt
CC(=O)N1CCN(c2ccc(NC(=O)C(c3ccccc3)c3ccccc3)cc2)CC1,-12%,?,-6%,-23%
COc1ccc(C(=O)O)cc1S(=O)(=O)Nc1ccccc1C(=O)NCc1ccc2c(c1)OCO2,-3%,-4%,1%,-4%
COc1ccccc1C(=O)Nc1ccc2nc(SCC(=O)N(C)C)sc2c1,0%,?,9%,12µM*
NNC(=O)CN1C(c2ccccc2)=Nc2ccc(Br)cc2C1c1ccccc1 (stereo not drawn),-1%,?,2%,13%
O=C(NCc1ccccc1Cl)c1cnc2sc(N3CCOCC3)nn2c1=O,1%,nt,nt,nt
CC(C)Cn1c(-c2ccccc2F)n[nH]c1=S,8%,4%,3%,nt
CN(CC(=O)NC1CC1)S(=O)(=O)c1ccc(Br)cc1,0%,8.3µM*,nt,6%
COc1cccc(OC)c1C(=O)Nc1ccc(S(=O)(=O)N2CCCCC2)cc1,-7%,-17%,0%,3.3µM*
COc1cc(C#Cc2c(-c3ccccc3)n(C)c3ccccc23)cc(OC)c1,7.9µM*,?,-5%,12µM*
CCCCCOc1ccc(/C=c2\sc3ncnn3c2=O)cc1,3%,27%,-6%,-10%
COc1ccc(NC(=O)CC2C(=O)N(c3cccc(OC)c3)C(=O)N2Cc2cccnc2)cc1 (stereo not drawn),2%,nt,nt,nt
OCCC1CN(C2CCSCC2)CCN1C1CCCC1 (stereo not drawn),-1%,-4%,0%,-12%
